# Screening data as filed in PubChem.
# HCV inhibitor = HCV inhibition; Huh7.5.1 HCVcc-Cre infection, luciferase reporter, 44 h; 340,000 tested, 3.4% active; Potency, µM (highest dose often 41.8 µM), for the others: at the highest dose activity change, negative = inhibition, most hits filed as inhibitors; further: potency means the concentration at half of the fitted maximal effect
#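 Antiviral activity was scored by luciferase reporter output from cells infected with HCVcc-Cre (~0.5 moi) in presence of compound, 44 h infection period, cells seeded 1,000/well 4 h prior.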
# Pf growth 48h = P. falciparum growth inhibition at 48 hours (one generation); AID 504832; P. falciparum luciferase growth in erythrocytes, 48 h; Potency, µM (series often up to 28.7 µM), for the others: at the top dose activity change, negative = inhibition, actives largely listed as inhibitors; 310,000 tested, 5.9% active; further: potency means the concentration at half of the fitted maximal effect
#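 In quantitative HTS format, infected erythrocytes bearing luciferase-reporter parasites were treated for a single generation at 37 C. Luminescence after adding detection reagent served as the growth measure.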
# MARV entry inh = Marburg virus entry inhibition. Potency, µM (highest dose often 37.8 µM), for inactives: top-dose activity change, negative = inhibition, usual class: inhibitors. AID 540276. Marburg virus pseudotyped entry inhibition, cell reporter. 300,000 tested, 1.8% active; calls by dose curve; tested in HEK293 cells; further: potency means the concentration at half of the fitted maximal effect
# Lassa entry inh = Lassa virus entry inhibition. Lassa virus pseudotype entry inhibition, cell reporter. Potency, µM (doses to about 37.9 µM), inactives show at the highest dose activity change, negative = inhibition, actives largely listed as inhibitors. 300,000 tested, 1.2% active; calls by dose curve; tested in HEK293 cells; further: potency means the concentration at half of the fitted maximal effect; nearly all actives have a fitted effect of over 50% in size
# Pf growth 96h = P. falciparum growth inhibition at 96 hour, primary screen for plastid delayed-death inhibitors | AID 504834 | 320,000 tested, 6.9% active | Potency, µM (highest dose often 28.7 µM), for inactives: at the highest dose activity change, negative = inhibition, actives largely listed as inhibitors | P. falciparum luciferase reporter growth, 96 h; further: potency means the concentration at half of the fitted maximal effect
#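 Delayed-death screen, second-generation endpoint: infected erythrocytes, 2% hematocrit, 0.05% parasitemia final; 96 hours at 37 C, 5% CO2; luciferase detection reagent; luminescence decrease equals reduced growth.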
# HCMV antiviral = human cytomegalovirus inhibition. HFF cells, HCMV-luciferase reporter, 72 h; hits give low values. 410,000 tested, 4.5% active. activity change, negative = inhibition, % at 57.5 µM; in the data active means activity change below about -60%; inconclusive means no clear call, values can overlap the other calls; inactive means above about -39%
#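 Two compound doses tested in HFFs infected with HCMV-luciferase, MOI 1 PFU/cell, 72 h at 37C. Lysate luminescence read with OneGlo; data normalized against buffer-only and 10uM Salinomycin inhibitor controls.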
# Active calls of the source: *; ? = inconclusive; . = not tested or not shown; + = active, no number; [ ] = another dose, or the depositor's remark. Shown are actives, neighbours in structure and some others; about 14% of the full set was active somewhere. Unless noted, the call rests on the fitted dose curve; in most records, active means well fitted inhibition curve with a large enough effect; inconclusive means small, poorly fitted or top-dose-only effect, or another doubt; inactive means no such curve, though single readings can be large or run the other way. On the % scale 0 is the no-effect control and ±100 the full control effect.
SMILES,HCV inhibitor,Pf growth 48h,MARV entry inh,Lassa entry inh,Pf growth 96h,HCMV antiviral
CC1Sc2ccc(S(=O)(=O)NCCc3ccccc3)cc2NC1=O (stereo not drawn),-9.8%,24.8%,.,.,68.3%,+
COc1ccc(CNC(=O)Cn2c(=O)n3nc(-c4ccc(OC)cc4)nc3c3ccccc32)cc1,.,.,.,-5.2%[46.1 µM],.,12.4
CCOc1ncccc1C(=O)NCCc1ccc(S(N)(=O)=O)cc1,-14.5%,27.5%,0.0%[46.1 µM],-11.3%[46.1 µM],31.5%,-67.4*
Cc1cc(Nc2cccc([N+](=O)[O-])c2)n2c(nc3ccccc32)c1C#N,6.31µM*,?,3.16µM*,6.31µM*,?,-100.3*
COC(=O)Cc1c(O)ccn(CCc2c[nH]c3ccc(OC)cc23)c1=O,7.0%,0.1%,3.4%[46.1 µM],9.3%[46.1 µM],35.7%,-73.1*
Cc1c(C)c2c(OCC(=O)NCC(C)C)cc3c(c2oc1=O)CCC(C)(C)O3,?,8.28µM*,.,.,?,4.8
CC(=O)Nc1ccc(NC(=O)CSc2nc(N)c(NC(=O)c3ccccc3F)c(=O)[nH]2)cc1,20.8%,?,18.4%,27.1%,11.7µM*,4.0
CCN1C(=O)C2(Nc3ccccc3-c3nc4ccccc4n32)c2cc(OC)ccc21 (stereo not drawn),16.4%,9.28µM*,?,-18.0%,4.7%,?
CCOC(=O)C1(C)CCCCCN1C(=O)c1csnn1 (stereo not drawn),.,.,.,.,.,25.1
O=C(N/N=C/c1cc(Br)cc(Br)c1O)c1cccc(N2CCCC2=O)c1,?,75.0%,?,?,10.4µM*,-99.1*
COC(=O)C1CCN(C(c2ccccc2)c2sc3nc(-c4ccco4)nn3c2O)CC1 (stereo not drawn),.,.,.,-0.5%[46.1 µM],.,23.4
c1ccc2c(c1)[nH]c1c(N3CCOCC3)ncnc12,?,?,-10.4%,-1.9%,0.2%,-31.5
CC(C)C(=O)NNC(=O)CSc1nc(C2CCCCC2)nc2ccccc12,6.6%,0.6%,-19.7%,-10.5%[46.1 µM],1.47µM*,5.9
O=C(NCCCc1nc2ccccc2[nH]1)c1ccco1,6.8%,27.3%,.,.,9.28µM*,28.4
CC(OC(=O)c1ccc(NC(=O)CC#N)cc1)C(=O)Nc1ccc(Oc2ccccc2)cc1 (stereo not drawn),.,?,.,.,?,3.6
O=C(NCc1cccnc1)C1CCCN(S(=O)(=O)c2cccc3nsnc23)C1 (stereo not drawn),3.6%,-6.0%,-2.7%,11.7%,10.4µM*,?
Cc1ccc(NC2CCCN(C(=O)c3cnsn3)C2)cc1C (stereo not drawn),8.4%,4.8%,.,.,0.0%,-1.1
Cc1ccc(-c2nc(N=Nc3ccc(O)cc3)n[nH]2)cc1,8.8%,50.6%,-6.4%,?,16.8%,-100.2*
CCN1CCN(C(=O)c2ccc(Cl)c(S(=O)(=O)N3CCOCC3)c2)CC1,-5.5%,.,1.2%,3.7%,?,28.9
Cc1cc(C)c(CN2CCC(CO)(CCOc3ccccc3)CC2)cc1C,?,6.57µM*,11.2µM*,?,-0.4%,-6.8
Cc1ccc(C(=O)N2CCC(C(=O)c3ccc(F)cc3)CC2)cc1,?,.,.,.,.,-6.8
CC(=O)Nc1ccc(CN2CCC(CO)(CCOc3ccccc3)CC2)cc1,11.8%,23.7%,?,19.6%[46.1 µM],?,-30.4
CCn1c(SCC(=O)Nc2ccc(N3CCOCC3)cc2)nnc1C1CC1,-26.4%,3.6%,.,.,20.5%,-10.5
Cc1ccc(S(=O)(=O)N2CCOCC2)cc1C(=O)Nc1cc(Cl)ccc1N1CCOCC1,23.4%,4.65µM*,-24.6%,2.8%,?,-3.0
COc1cccc(Cn2c(Oc3cccc(C)c3)nc3c2c(=O)n(C)c(=O)n3C)c1,11.2µM*,?,?,?,17.2%,22.8
SMILES,HCV inhibitor,Pf growth 48h,MARV entry inh,Lassa entry inh,Pf growth 96h,HCMV antiviral
CCCC(NC(=O)C(C)N1CCN(S(=O)(=O)c2ccccc2)CC1)c1ccccc1 (stereo not drawn),?,-22.8%,?,?,10.4µM*,7.6
CCOc1ccc(S(=O)(=O)N2CCN(C(=O)c3cc(S(=O)(=O)N4CCOCC4)ccc3C)CC2)cc1,6.3%,8.28µM*,-6.2%,-4.3%,3.7µM*,-1.8
C=CCNC(=S)/N=c1\sccn1C,-5.2%,-15.0%,-2.0%,?,3.7%,27.4
CCOC(=O)C1CC(=NO)c2ccc(OC)c(OC)c2C1 (stereo not drawn),.,.,.,.,.,-26.0
CCCCc1cc(=O)oc2cc(C)cc(OCC(=O)NCc3cccnc3)c12,?,10.4µM*,4.9%[46.1 µM],?,9.28µM*,?
Cc1c(NC(=O)C(C)OC(=O)c2ccc([N+](=O)[O-])s2)c(=O)n(-c2ccccc2)n1C (stereo not drawn),-18.4%,?,.,.,13.1µM*,-7.7
Cc1ccc(-c2nc3ncccn3c2Nc2ccc3c(c2)OCCO3)cc1,3.8%,.,19.8%[46.1 µM],9.8%[46.1 µM],11.7µM*,42.6
CCOC(=O)N1CCN(c2ncnc3scc(-c4ccc(Cl)cc4)c23)CC1,?,0.0%,.,.,?,.
C=CCNC(=S)/N=c1/ccccn1CCC,1.1%,0.0%,4.8%,.,-1.8%,-107.1*
CCOc1ccc(CCNC(=O)CCc2c(C)nc3c(-c4ccccc4)c(C)nn3c2C)cc1OCC,.,.,13.8%[46.1 µM],27.7%[46.1 µM],.,36.6
O=C(NCc1ccc2c(c1)OCO2)c1c[nH]c2ccc(S(=O)(=O)N3CCOCC3)cc2c1=O,0.2%,9.2%,-2.5%,0.517µM*,?,29.3
COc1ccc(C(C)(C)C)cc1NC(=O)c1cc(S(=O)(=O)N(C)C)ccc1N1CCCC1,?,13.1µM*,?,?,9.28µM*,-34.8
O=C(NN=Cc1cc(=O)[nH]c(=O)[nH]1)c1ccncc1,39.0%,.,13.2%,15.4%,.,-67.5*
CC1=C(C)/C(=N\OS(=O)(=O)c2ccc(C)cc2)C=CC1=O,?,?,1.41µM*,6.31µM*,-1.2%,-85.6*
CCCCCCSc1ccc([C@@H]2[C@@H]3C(=O)N(CC)C(=O)[C@@H]3[C@]3(C(=O)OC)CCCCN23)cc1,-24.0%,.,.,.,.,20.8
Cc1ccc(NS(=O)(=O)c2cc([N+](=O)[O-])ccc2NNC(=S)Nc2cc(C)ccc2C)c(C)c1,11.2µM*,14.7µM*,?,14.1µM*,9.28µM*,-102.8*
O=C(N/N=C/c1cc(Br)c(Br)s1)c1ccncc1,?,?,?,10µM*,?,-89.6*
Cn1cc(CNC(=O)c2ccc3nc(Cc4ccccc4F)oc3c2)cn1,-23.3%,29.8%,7.0%,-15.8%,13.4%,85.5
CSc1nc(Cl)c(Cc2ccc(OCC(C)C)cc2)c(N2CCOCC2)n1,11.2µM*,?,3.2%,.,?,?
Cc1sc2nc(CN(C(=O)NC3CCCCC3)C3CCCC3)[nH]c(=O)c2c1C,-3.3%,?,.,.,-20.6%,-11.3
